Compounds without any hit were thinned out: in the full panel of roughly 83,000, 20% have a hit.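 Results are percent growth after 48 hours of single-concentration exposure. 100 means growth as in untreated cells, lower positive values show inhibition; negative values down to -100 show cell death.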 Activity calls are given as the source filed them. How the source made its calls: active means growth percent below 10; inactive means the rest.

The subject of this test is HCT-116 colon. Kind of test: NCI-60 one-dose screen, 48 h (100 = growth as untreated, 0 = no growth, -100 = all killed). The note with it: 10 µM unless noted.
On to `Cc1ccc(-c2csc(NC(=O)CN3CCN(c4cc5c(cc4F)c(=O)c(C(=O)O)cn5C4CC4)CC3)n2)cc1`, for which the growth is 14.2% (inactive).

Turning to `O=C(Nc1ccc(-c2nc(N3CCOCC3)c3cccn3n2)cc1)Nc1cccnc1`, the growth was 4.12% (active).

In the case of `CC(=O)OC[C@]12CCC(C)(C)C[C@H]1[C@@]1(O)[C@H](O)C[C@@H]3[C@@]4(C)CCCNC(C)(C)[C@@H]4CC[C@@]3(C)[C@]1(C)CC2`, the growth is 104% (inactive).

For `Cn1ccnc1C(=O)C(=O)Nc1ccc(CC(=O)Nc2ccccc2)cc1`, the growth is 114% (inactive).

With `O=[N+]([O-])c1ccc(-c2nc(N3CCOCC3)c3c4c(sc3n2)CCCC4)cc1`, the growth was 68.1% (inactive).

On to `O=C1/C(=C\c2cn(-c3ccccc3)nc2-c2ccc(-c3cccs3)cc2)CCc2ccccc21`, for which the growth was 43.7% (inactive).

Consider `Cc1ccc(-c2cc(-c3ccc(Cl)cc3)nc(NC(=O)c3cccnc3)n2)cc1`, for which the growth is 98.9% (inactive).

For `C[C@@H]1CCC[C@H]1CC(N)C(=O)O` (stereo not given in full), the growth was 95.7% (inactive).

`CSc1nnc(-c2cnn3c2NC(c2ccccc2)C3)n1-c1ccc(C(F)(F)F)cc1` (stereo not given): the growth is 46% (inactive).

Take `COc1ccccc1Nc1nc2c(s1)C1=CC[C@H]3[C@@H]4CC[C@H]([C@H](C)CCCC(C)C)[C@@]4(C)CC[C@@H]3[C@@]1(C)CC2`: the growth was 102% (inactive).

As to `CCOC(=O)c1ccc2[nH]c(O)c(C(=Nc3ccc(N(C)C(=O)CN4CCN(C)CC4)cc3)c3ccccc3)c2c1`, the growth was -38.8% (active).

Regarding `COc1ccc(-c2nnc(-c3ccc4c(c3)nc(-c3ccncc3)n4C3CCCCC3)o2)cc1`, the growth is 62.3% (inactive).

Consider `CCCCCCC1(C)NCCO1` (stereo not given), for which the growth is 106% (inactive).

As to `O=C(CCCCCCN1CC(=O)N2[C@H](c3cc(Br)cs3)c3[nH]c4ccccc4c3C[C@H]2C1=O)NO`, the growth is 13% (inactive).

On to `C=CCn1c(SCC(=O)Nc2ccc(C(=O)/C=C/c3cc4cc(OC)ccc4nc3Cl)cc2)nnc1-c1ccc(Br)cc1`, for which the growth is -44% (active).

In the case of `O=C(COc1ccc(-c2nc3ccccc3[nH]2)cc1)N=Nc1c(O)[nH]c2ccc(Cl)cc12`, the growth is 47.2% (inactive).

Regarding `Cc1cc(=O)[nH]c2c(C#N)cnn12`, the growth was 98.5% (inactive).

In the case of `O=C1Nc2ccc(I)cc2C1=O`, the growth is 71.8% (inactive).

Take `Fc1ccc(Nc2nc3nonc3nc2Nc2ccc(I)cc2)cc1`: the growth is 3.42% (active).

`CN1CCN(Cc2ccc3c(NNC(=O)c4ccccc4)nc4cc(F)ccc4n23)CC1`: the growth is 27% (inactive).

With `O=C(Nn1c2c(sc1=NCc1ccccc1)C(=O)c1ccccc1C2=O)c1cc2ccc1CCc1ccc(cc1)CC2`, the growth is 55.9% (inactive).

For `Cc1cc2c(O)c(-c3cccc(Cl)c3)c3sc(=O)oc3c2cc1C`, the growth is 18.1% (inactive).

On to `CC12CCC3c4ccccc4CCC3(CO1)C2` (stereo not given), for which the growth was 117% (inactive).

For the compound `O=C(Cn1cc(CN2CCCCCC2)nn1)Nc1ccc2c(ccn2Cc2ccccc2)c1`, the growth was 95% (inactive).

With `COc1cc(OC)cc(C2=C3CC[C@@H]4[C@H](CC[C@]5(C)C(=O)CC[C@@H]45)C3=CC3C(O)c4cccnc4N4C(=O)COC234)c1` (stereo not given in full), the growth was 97% (inactive).

Consider `O=C(Cn1c(-c2ccc([N+](=O)[O-])cc2)nc2ccccc21)NNC(=O)c1cccnc1`, for which the growth was 82.1% (inactive).

For the compound `CCNc1nc(-c2ccc(Cl)c(OC)c2)c(-c2ccnc(NCCCNS(=O)(=O)c3ccc(Cl)cc3)n2)s1`, the growth is 42.4% (inactive).

`COc1ccc2c(O)c(/C=C3\N=Nc4ccccc43)oc2c1C[C@@H]1CCNC[C@H]1F`: the growth was -68.2% (active).

Regarding `CC(C)(C)[Si](C)(C)O[C@H]1C(=O)C=CN2CC=C[C@@H]12`, the growth is 92.9% [100 µM] (inactive).

As for `CN1CCN(Cc2ccc(NC(=O)c3cncc(C#Cc4cnc(N)c5ccccc45)c3)cc2C(F)(F)F)CC1`, the growth is -60.9% (active).

With `CC(C)N1CN2C(=S)NC3C2N(C1)C(=S)N3C` (stereo not given), the growth is 105% (inactive).

With `COc1ccc(C(=O)Nc2cccc(C3CC(=O)c4c(cc(OC)c(OC)c4OC)O3)c2)cc1` (stereo not given), the growth was 10.9% (inactive).

In the case of `O=c1oc2ccc([N+](=O)[O-])cc2cc1Br`, the growth is 105% (inactive).

Turning to `CCOC(=O)c1cc2c(=O)oc3ccccc3c2oc1=O`, the growth is 109% (inactive).

On to `Clc1ccc(Sc2cnc(-c3ccccc3)o2)cc1`, for which the growth was 104% (inactive).

For the compound `CN(C)c1ccc(/C=C/C(=O)c2ccc(-n3cc(CN4CCN(c5cc6c(cc5F)c(=O)c(C(=O)O)cn6C5CC5)CC4)nn3)cc2)cc1`, the growth was -10.3% (active).

Consider `Oc1ccc(CCn2c(O)c(/C=C3\CN=c4ccccc4=N3)sc2=S)cc1`, for which the growth is 55.8% (inactive).

On to `COC1C[C@H](O[C@@H]2C[C@H](O[C@@H]3C[C@H](O[C@@H]4C(=O)c5c(cc6cc(O[C@H]7C[C@@H](O[C@H]8C[C@@H](O)[C@H](O)C(C)O8)[C@H](O)C(C)O7)c(C)c(O)c6c5O)C[C@H]4C(OC)C(=O)[C@@H](O)[C@@H](C)O)OC(C)[C@H]3O)OC(C)[C@@H]2O)OC(C)[C@@H]1O` (stereo not given in full), for which the growth is 4.82% (active).

With `C[C@H](NC(=O)[C@@H](C)N)[C@H](Oc1ccc2c(cnn2-c2ccc(F)cc2)c1)c1ccc2c(c1)OCCO2`, the growth is 38.6% (inactive).

With `CCc1ccc(Oc2cn[nH]c2-c2ccc(OCCc3ccc(F)cc3)cc2O)cc1`, the growth was 71.9% (inactive).
